Laboratory results reported in PubChem BioAssay (NCATS).
Starred links: 1 amine or outer side, 2 acyl side, 3 side chain; linkers in the order of their positions; H or OH if unused. Positions of bridges follow the written chain, without caps; N, C: chain ends. Non-standard residues stand in square brackets, D forms with d. Residues, ends and D or L forms follow the SMILES beside them. Chains are numbered I, II in the order given. Actinocin(9to1) = Cc1c2oc3c(C)ccc(C(=O)[*:1])c3nc-2c(C(=O)[*:2])c(N)c1=O; NMeV = CN[CH](C(=O)O)C(C)C; Sar = CNCC(=O)O

Test: qHTS profiling for inhibitors of Plasmodium falciparum (DD2) proliferation (AID 743323)
Settings: lower = more inhibition; at 28.7 µM (top of the series)
Procedure, shortened: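 Parasite proliferation measured via DNA-dye fluorescence, as uninfected erythrocytes lack DNA. Cultures at 0.3% parasitemia and 2.5% hematocrit incubated 72 h with compound; signal scaled between vehicle and 0.29 uM artemisinin wells.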

Compared with `COc1cc2c(cc1OC)[C@@H]1C(=O)c3ccc4c(c3O[C@@H]1CO2)C=CC(C)(C)O4`, `COC(=O)C1C2CC3c4[nH]c5cc(OC)ccc5c4CCN3CC2CC(OC(=O)c2cc(OC)c(OC)c(OC)c2)C1OC` (stereo not given) is lower in activity, percent of control: 44.5% for the first, 9.89% for the second.

Going from `Cn1c(Nc2ccc(C(F)(F)F)cc2)nc2cc(Oc3ccnc(-c4ncc(C(F)(F)F)[nH]4)c3)ccc21` to `c1ccc2c(Oc3nc(Nc4ccc(N5CCOCC5)cc4)c4ncn(C5CCCCC5)c4n3)cccc2c1`, the activity, percent of control rises from 0.692% to 1.45%.

First: NC(=O)c1ncn([C@@H]2O[C@H](CO)[C@@H](O)[C@@H]2O)c1N
Second: Nc1ncn([C@@H]2O[C@H](CO)[C@@H](O)[C@@H]2O)c(=O)n1
The activity, percent of control of the first is higher: 92.4% for the first, 90.8% for the second.

Compared with `N#Cc1ccc(COC[C@H]2O[C@@H](n3c(NCc4ccc(Cl)c(Cl)c4)nc4c(N)ncnc43)[C@@H](O)[C@@H]2O)cc1`, `CN(C)c1ccc2cc(C(=O)N[C@@H](CCCN=C(N)CCl)C(=O)NCc3ccccc3)ccc2c1` is lower in activity, percent of control: 23.4% for the first, 11.8% for the second.

First: O=C(O)CCCCC(CCSCc1ccccc1)SCc1ccccc1 (stereo not given)
Second: O=C(C[C@@H]1CC=CCCC(=O)O[C@H](c2ccccc2)CNC1=O)NCc1ccc(Cl)cc1
The activity, percent of control of the first is lower: 84% for the first, 102% for the second.

Going from `Cc1c2oc3c(C)ccc(C(=O)NC4C(=O)NC(C(C)C)C(=O)N5CCCC5C(=O)N(C)CC(=O)N(C)C(C(C)C)C(=O)OC4C)c3nc-2c(C(=O)NC2C(=O)NC(C(C)C)C(=O)N3CCCC3C(=O)N(C)CC(=O)N(C)C(C(C)C)C(=O)OC2C)c(N)c1=O` (stereo not given) (I: TVP[Sar][NMeV] / II: TVP[Sar][NMeV]; ester I:1-I:C, II:1-II:C; linker I:N-II:N via Actinocin(9to1); configuration not given here) to `COc1cc(C)c(Sc2cnc(NC(=O)c3ccc(CNC(C)C(C)(C)C)cc3)s2)cc1C(=O)N1CCN(C(C)=O)CC1` (stereo not given), the activity, percent of control rises from -2.06% to 8.81%.

Going from `COc1cccc2c1C(=O)c1c(O)c3c(c(O)c1C2=O)C[C@@](O)(C(=O)CO)C[C@H]3O[C@H]1C[C@H](N)[C@H](O)[C@H](C)O1` to `COc1cc(C=CC(=O)CC(=O)C=Cc2ccc(O)c(OC)c2)ccc1O`, the activity, percent of control rises from -1.95% to -0.402%.

`O=C(O)CCCCCC(=O)NN=C1CCCC1` gave an activity, percent of control of 96.4%.

Test: qHTS profiling for inhibitors of Plasmodium falciparum (HB3) proliferation (AID 743324);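 note: 100% = DMSO vehicle wells and 0% = artemisinin-treated control wells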
Settings: Plasmodium falciparum HB3 blood-stage proliferation; at 28.7 µM (top of the series)
Procedure, shortened: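 P. falciparum HB3 grown in erythrocytes (0.3% parasitemia, 2.5% hematocrit final) with compound for 72 h at 37 C, 5% CO2. Parasite DNA detected by SYBR Green after saponin/triton lysis overnight; normalized to 0.29 uM artemisinin and DMSO.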

Going from `COc1cc2c(cc1OC)[C@@H]1C(=O)c3ccc4c(c3O[C@@H]1CO2)C=CC(C)(C)O4` to `COC(=O)C1C2CC3c4[nH]c5cc(OC)ccc5c4CCN3CC2CC(OC(=O)c2cc(OC)c(OC)c(OC)c2)C1OC` (stereo not given), the remaining proliferation (% of control), lower = more inhibition falls from 17.6% to 2.79%.

Compared with `Cn1c(Nc2ccc(C(F)(F)F)cc2)nc2cc(Oc3ccnc(-c4ncc(C(F)(F)F)[nH]4)c3)ccc21`, `c1ccc2c(Oc3nc(Nc4ccc(N5CCOCC5)cc4)c4ncn(C5CCCCC5)c4n3)cccc2c1` is lower in remaining proliferation (% of control), lower = more inhibition: -0.79% for the first, -1.02% for the second.

Going from `NC(=O)c1ncn([C@@H]2O[C@H](CO)[C@@H](O)[C@@H]2O)c1N` to `Nc1ncn([C@@H]2O[C@H](CO)[C@@H](O)[C@@H]2O)c(=O)n1`, the remaining proliferation (% of control), lower = more inhibition falls from 92.9% to 89.3%.

First: N#Cc1ccc(COC[C@H]2O[C@@H](n3c(NCc4ccc(Cl)c(Cl)c4)nc4c(N)ncnc43)[C@@H](O)[C@@H]2O)cc1
Second: CN(C)c1ccc2cc(C(=O)N[C@@H](CCCN=C(N)CCl)C(=O)NCc3ccccc3)ccc2c1
The remaining proliferation (% of control), lower = more inhibition of the first is higher: 21.1% for the first, -0.673% for the second.

Compared with `O=C(O)CCCCC(CCSCc1ccccc1)SCc1ccccc1` (stereo not given), `O=C(C[C@@H]1CC=CCCC(=O)O[C@H](c2ccccc2)CNC1=O)NCc1ccc(Cl)cc1` is higher in remaining proliferation (% of control), lower = more inhibition: 70.4% for the first, 71.1% for the second.

Compared with `Cc1c2oc3c(C)ccc(C(=O)NC4C(=O)NC(C(C)C)C(=O)N5CCCC5C(=O)N(C)CC(=O)N(C)C(C(C)C)C(=O)OC4C)c3nc-2c(C(=O)NC2C(=O)NC(C(C)C)C(=O)N3CCCC3C(=O)N(C)CC(=O)N(C)C(C(C)C)C(=O)OC2C)c(N)c1=O` (stereo not given) (I: TVP[Sar][NMeV] / II: TVP[Sar][NMeV]; ester I:1-I:C, II:1-II:C; linker I:N-II:N via Actinocin(9to1); configuration not given here), `COc1cc(C)c(Sc2cnc(NC(=O)c3ccc(CNC(C)C(C)(C)C)cc3)s2)cc1C(=O)N1CCN(C(C)=O)CC1` (stereo not given) is higher in remaining proliferation (% of control), lower = more inhibition: -1.93% for the first, 4.6% for the second.

Compared with `COc1cccc2c1C(=O)c1c(O)c3c(c(O)c1C2=O)C[C@@](O)(C(=O)CO)C[C@H]3O[C@H]1C[C@H](N)[C@H](O)[C@H](C)O1`, `COc1cc(C=CC(=O)CC(=O)C=Cc2ccc(O)c(OC)c2)ccc1O` is lower in remaining proliferation (% of control), lower = more inhibition: 4.32% for the first, 0.164% for the second.

With `O=C(O)CCCCCC(=O)NN=C1CCCC1` the remaining proliferation (% of control), lower = more inhibition was 107%.
